Source: PubChem BioAssay (The Scripps Research Institute Molecular Screening Center)
DAX1 inh-1 = DAX1 (NR0B1) inhibitors on StAR promoter, primary screen, cell-based, luminescence, SF-1 (NR5A1), full-length DAX-1. HEK293T StAR-luciferase reporter, SF-1/DAX-1 repression relief. inhibition, % at 6.8 µM. 370,000 tested, 1.1% active;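 active means inhibition above the mean over all tested compounds plus 3 SD, cut at about 3.6% in these data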;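 further: higher inhibition means more luminescence from relief of DAX-1 repression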
hcDAF12 agonist = H. contortus DAF-12 nuclear receptor activators, primary screen, cell-based, luminescence, HEK293, lit1-tk-luc reporter; activation, % at 6.8 µM; HEK293 hcDAF-12 lit1-tk-luc reporter; 0% DMSO, 100% Δ7-dafachronic acid; 370,000 tested, 1.4% active; AID 652067, 2013;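 active means activation above the mean of all tested compounds plus 3 SD, cut at about 5.5% in these data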
ssDAF-12 act = S. stercoralis DAF-12 nuclear receptor activators, primary screen, cell-based, luminescence, HEK293, GRIP1 co-expression, lit1-tk-luc; Nuclear hormone receptor DAF-12 (Strongyloides stercoralis); HEK293 ssDAF-12/GRIP1 lit1-tk-luc reporter; % of 3 µM dafachronic acid response; activation, % at 6.8 µM; 370,000 tested, 1% active; AID 652126, 2013;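 active means activation above the mean over all tested compounds plus 3 SD, cut at about 0.9% in these data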
DAX1 inh-2 = DAX1 (NR0B1) inhibitors, primary screen, cell-based, HEK293, Gal4-DAX1, luciferase luminescence; Nuclear receptor subfamily 0 group B member 1 (Homo sapiens), P51843; HEK293 Gal4-DAX1 luciferase reporter; inhibition, % at 6.75 µM; 340,000 tested, 0.99% active; AID 504766, 2011;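 active means inhibition above the mean over all tested compounds plus 3 SD, cut at about 4.2% in these data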;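 further: inhibition shows as a rise in luminescence from relieved DAX1 repression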
hgDAF12 agonist = H. glycines DAF-12 receptor agonists, primary screen, cell-based, luminescence, HEK293, GAL4 fusion, UAS-luciferase; 370,000 tested, 1.8% active; activation, % at 6.8 µM; HEK293 GAL4-hgDAF12 UAS-luciferase reporter, agonist luminescence; normalized to butyrate control; Nuclear hormone receptor DAF-12 (Heterodera glycines), GAL4 fusion;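 active means activation above a cutoff set at the mean of all screened compounds plus 3 SD, cut at about 10% in these data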
DAX1 conf = DAX1 (NR0B1) inhibitors relieving SF-1 repression, confirmation, cell-based, luminescence, HEK293T, full-length DAX-1, SF-1 activated StAR promoter | HEK293T StAR-promoter luciferase reporter, SF-1/DAX-1 repression | 2,400 tested, 87% active | AID 652134, 2013 | shares compounds with DAX1 inh-1 | inhibition, % at 6.8 µM;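 active means inhibition above the average of every tested compound plus 3 SD, cut at about 3.8% in these data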
SF1 mutant ctr = StAR reporter signal changes without DAX1, counter-screen for DAX1 inhibitor project, cell-based, luminescence, AF-2 mutant SF-1, transactivation | shares compounds with DAX1 inh-1 | HEK293 StAR-luciferase, SF-1 AF2 mutant | inhibition, % at 6.8 µM | 2,400 tested, 78% active | AID 652136, 2013;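 active means inhibition above the mean of all tested compounds plus 3 SD, cut at about 3% in these data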
LXRb hcDAF ctr = LXR agonists, Gal4 luciferase reporter, confirmation, counter-screen for hcDAF-12 agonist project, cell-based, luminescence, HEK293, H. contortus campaign; 3,400 tested, under 10 active; HEK293 Gal4-LXR tk-luc reporter, 24 h; normalized: DMSO 0%, positive control 100%; shares compounds with hcDAF12 agonist; activation, % at 6.8 µM;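 active means mean percent activation of the reporter above a cutoff set as the average over tested compounds plus their standard deviation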
Target sequence (P55055 whole entry, looked up, the tested form may be a part): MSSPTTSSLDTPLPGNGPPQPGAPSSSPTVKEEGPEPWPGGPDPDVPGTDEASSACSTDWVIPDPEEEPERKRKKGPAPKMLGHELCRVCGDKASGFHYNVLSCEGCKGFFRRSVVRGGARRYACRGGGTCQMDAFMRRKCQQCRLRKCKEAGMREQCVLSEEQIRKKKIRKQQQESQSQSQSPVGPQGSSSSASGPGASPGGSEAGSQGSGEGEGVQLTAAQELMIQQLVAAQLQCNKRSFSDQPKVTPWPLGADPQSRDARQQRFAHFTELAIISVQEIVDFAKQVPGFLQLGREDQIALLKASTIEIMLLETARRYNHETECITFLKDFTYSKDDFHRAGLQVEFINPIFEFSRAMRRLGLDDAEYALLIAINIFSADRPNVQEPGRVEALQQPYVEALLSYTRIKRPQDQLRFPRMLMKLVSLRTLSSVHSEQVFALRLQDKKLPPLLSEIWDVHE
hcDAF12 conf = H. contortus DAF-12 receptor agonists, confirmation, cell-based, luminescence, HEK293, lit1-tk-luc, triplicate | shares compounds with hcDAF12 agonist | activation, % at 6.8 µM | HEK293 hcDAF-12 lit1-tk-luc reporter; % of Δ7-dafachronic acid response | 3,400 tested, 61% active;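 active means mean activation across triplicate tests above the threshold derived from the earlier primary screen, cut at about 5.5% in these data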
Large screens that a line does not name were inactive (follow-up assays come after a bar, where shown). The list is not random: actives were taken first. Their share in the collection is about 4.1%.

Cc1c(C(=O)NC2=NCCS2)oc2ccccc12	DAX1 inh-1 5.3, hcDAF12 agonist 18.8, ssDAF-12 act 2.7, hgDAF12 agonist 14.3 | DAX1 conf 14.4 | SF1 mutant ctr 7.2 | LXRb hcDAF ctr inactive | hcDAF12 conf 20.6
Clc1ccccc1/C=N/NC1=Nc2cccc3cccc1c23	DAX1 inh-1 4.6, hcDAF12 agonist 16, ssDAF-12 act 2.8, DAX1 inh-2 4.3, hgDAF12 agonist 18 | DAX1 conf 18 | SF1 mutant ctr 8.0 | LXRb hcDAF ctr inactive | hcDAF12 conf 15
Nc1ccc(Oc2ccc3nc(-c4ccccc4)c(-c4ccccc4)nc3c2)cc1	none
Clc1ccc(N2CCN(c3cnc4ccccc4n3)CC2)cc1	none
COc1ccc(NC(=O)c2nc3ccccc3s2)cc1	DAX1 inh-1 5.0, hcDAF12 agonist 17, ssDAF-12 act 2.5 | DAX1 conf 13 | SF1 mutant ctr 8.2 | LXRb hcDAF ctr inactive | hcDAF12 conf 15
c1cc(-c2nnc3n2N=C(c2ccc4c(c2)OCO4)CS3)ccn1	none (no result: DAX1 inh-2)
O=C1C(=C2SCCCS2)CC/C1=C\c1ccc(F)cc1	none
COc1ccccc1-c1nc(-c2ccc(Br)o2)no1	DAX1 inh-1 7.9, hcDAF12 agonist 26.3, ssDAF-12 act 4.5, hgDAF12 agonist 19.8 | DAX1 conf 17.3 | SF1 mutant ctr 8.2 | LXRb hcDAF ctr inactive | hcDAF12 conf 21.3
COc1ccc(OCc2cc(C(=O)NC(C)Cn3cncn3)no2)c(Cl)c1 (stereo unspecified)	DAX1 inh-1 6.0, hcDAF12 agonist 6.7, ssDAF-12 act 0.9, hgDAF12 agonist 11 | DAX1 conf inactive | SF1 mutant ctr inactive | LXRb hcDAF ctr inactive | hcDAF12 conf 6.8
CC(/C=N/NC(=O)c1cccs1)=C\c1ccccc1	DAX1 inh-1 7.0, hcDAF12 agonist 6.8, ssDAF-12 act 1.4, hgDAF12 agonist 16.3 | DAX1 conf 17.9 | SF1 mutant ctr 7.8 | LXRb hcDAF ctr inactive | hcDAF12 conf 7.2
COC(CN(C(=O)CCl)C(C(=O)NC1CCCCC1)c1ccc(C)cc1)OC (stereo unspecified)	none
CCCc1nc2ccc(C)cn2c1Cc1ccccc1	DAX1 inh-1 4.6, hcDAF12 agonist 7.2, ssDAF-12 act 1.3 (no result: DAX1 inh-2) | DAX1 conf inactive | SF1 mutant ctr 3.8 | LXRb hcDAF ctr inactive | hcDAF12 conf 7.3
Cn1ncc(Cl)c1C(=O)Nc1ccc2c(c1)CCC2	DAX1 inh-1 5.8, hcDAF12 agonist 6.8, ssDAF-12 act 1.3 | DAX1 conf 5.3 | SF1 mutant ctr inactive | LXRb hcDAF ctr inactive | hcDAF12 conf 5.7
